# Results taken from PubChem BioAssay AID1159580 (chemical genetic matrix, 2015).
# In all, about 5,500 compounds went through this assay and about 2,000 (36%) were called active. Another 18% or so got no clear call; they are omitted. The list shows a part of the results. A number with no mark means an inactive call. No stated cut-off is given here; in the data, active means normalized growth mostly below about 0.91 (no sharp cut-off); inconclusive means no clear call, values can overlap the other calls; inactive means mostly above about 0.92.
# Assay: chemical genetic growth profiling, strain panel (AID 1159580);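 further: tested at 20 µM; growth read once vehicle control cultures reached saturation at 30 °C; 1 = growth at the plate median or of vehicle wells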
# Settings: growth OD
# [1] = S. cerevisiae deletion strains, locus YDL101C, strain DUN1, stronger effect = lower value
# [2] = S. cerevisiae deletion strains, locus YHR030C, strain SLT2, stronger effect = lower value
structure (smiles),measurement,setting,value
O=C(NCCSCc1cccc(C(F)(F)F)c1)c1ccc(Cl)cc1,normalized growth,"S. cerevisiae deletion strains, locus YAR019C, strain CDC15, stronger effect = lower value",0.968
same,normalized growth,"S. cerevisiae deletion strains, locus YBL105C, strain PKC1, stronger effect = lower value",0.965
same,normalized growth,"S. cerevisiae deletion strains, locus YBR135W, strain CKS1, stronger effect = lower value",0.953
same,normalized growth,"S. cerevisiae deletion strains, locus YBR136W, strain MEC1, stronger effect = lower value",0.979
same,normalized growth,"S. cerevisiae deletion strains, locus YBR160W, strain CDC28, stronger effect = lower value",0.964
same,normalized growth,"S. cerevisiae deletion strains, locus YDL017W, strain CDC7, stronger effect = lower value",0.971
same,normalized growth,"S. cerevisiae deletion strains, locus YDL028C, strain MPS1, stronger effect = lower value",0.947
same,normalized growth,[1],0.975
same,normalized growth,"S. cerevisiae deletion strains, locus YDL108W, strain KIN28, stronger effect = lower value",0.961
same,normalized growth,"S. cerevisiae deletion strains, locus YDL132W, strain cdc53, stronger effect = lower value",0.96
same,normalized growth,"S. cerevisiae deletion strains, locus YDL214C, strain PRR2, stronger effect = lower value",0.891
same,normalized growth,"S. cerevisiae deletion strains, locus YDR052C, strain DBF4, stronger effect = lower value",0.982
same,normalized growth,"S. cerevisiae deletion strains, locus YDR054C, strain cdc34, stronger effect = lower value",0.955
same,normalized growth,"S. cerevisiae deletion strains, locus YDR226W, strain ADK1, stronger effect = lower value",0.973
same,normalized growth,"S. cerevisiae deletion strains, locus YDR477W, strain SNF1, stronger effect = lower value",0.894
same,normalized growth,"S. cerevisiae deletion strains, locus YER123W, strain YCK3, stronger effect = lower value",0.851
same,normalized growth,"S. cerevisiae deletion strains, locus YER133W, strain GLC7, stronger effect = lower value",0.916
same,normalized growth,"S. cerevisiae deletion strains, locus YFL009W, strain cdc4, stronger effect = lower value",0.961
same,normalized growth,"S. cerevisiae deletion strains, locus YFL029C, strain CAK1, stronger effect = lower value",0.965
same,normalized growth,"S. cerevisiae deletion strains, locus YFR003C, strain YPI1, stronger effect = lower value",0.964
same,normalized growth,"S. cerevisiae deletion strains, locus YFR019W, strain FAB1, stronger effect = lower value",0.964
same,normalized growth,"S. cerevisiae deletion strains, locus YFR028C, strain CDC14, stronger effect = lower value",0.965
same,normalized growth,"S. cerevisiae deletion strains, locus YGR040W, strain KSS1, stronger effect = lower value",0.905
same,normalized growth,"S. cerevisiae deletion strains, locus YGR052W, strain FMP48, stronger effect = lower value",0.826
same,normalized growth,"S. cerevisiae deletion strains, locus YGR092W, strain DBF2, stronger effect = lower value",0.733
same,normalized growth,[2],0.614 (active)
same,normalized growth,"S. cerevisiae deletion strains, locus YHR079C, strain IRE1, stronger effect = lower value",0.72
same,normalized growth,"S. cerevisiae deletion strains, locus YHR082C, strain KSP1, stronger effect = lower value",0.871
same,normalized growth,"S. cerevisiae deletion strains, locus YHR205W, strain SCH9, stronger effect = lower value",0.738
same,normalized growth,"S. cerevisiae deletion strains, locus YIL147C, strain SLN1, stronger effect = lower value",0.97
same,normalized growth,"S. cerevisiae deletion strains, locus YJL095W, strain BCK1, stronger effect = lower value",0.743
same,normalized growth,"S. cerevisiae deletion strains, locus YJL128C, strain PBS2, stronger effect = lower value",0.887
same,normalized growth,"S. cerevisiae deletion strains, locus YJL157C, strain FAR1, stronger effect = lower value",0.918
same,normalized growth,"S. cerevisiae deletion strains, locus YJR016C, strain ILV3, stronger effect = lower value",0.959
same,normalized growth,"S. cerevisiae deletion strains, locus YJR066W, strain TOR1 (second series), stronger effect = lower value",0.897
same,normalized growth,"S. cerevisiae deletion strains, locus YJR066W, strain TOR1, stronger effect = lower value",0.769
same,normalized growth,"S. cerevisiae deletion strains, locus YKL048C, strain ELM1, stronger effect = lower value",0.963
same,normalized growth,"S. cerevisiae deletion strains, locus YKL067W, strain YNK1, stronger effect = lower value",0.864
same,normalized growth,"S. cerevisiae deletion strains, locus YKL101W, strain HSL1, stronger effect = lower value",0.917
same,normalized growth,"S. cerevisiae deletion strains, locus YKL193C, strain SDS22, stronger effect = lower value",0.962
same,normalized growth,"S. cerevisiae deletion strains, locus YKL203C, strain TOR2, stronger effect = lower value",0.988
same,normalized growth,"S. cerevisiae deletion strains, locus YLR113W, strain HOG1, stronger effect = lower value",0.736 (active)
same,normalized growth,"S. cerevisiae deletion strains, locus YLR133W, strain CKI1, stronger effect = lower value",0.902
same,normalized growth,"S. cerevisiae deletion strains, locus YLR403W, strain SFP1, stronger effect = lower value",0.896
same,normalized growth,"S. cerevisiae deletion strains, locus YML070W, strain DAK1, stronger effect = lower value",0.903
same,normalized growth,"S. cerevisiae deletion strains, locus YMR001C, strain CDC5, stronger effect = lower value",0.963
same,normalized growth,"S. cerevisiae deletion strains, locus YMR205C, strain PFK2 (second series), stronger effect = lower value",0.885
same,normalized growth,"S. cerevisiae deletion strains, locus YMR277W, strain FCP1, stronger effect = lower value",0.951
same,normalized growth,"S. cerevisiae deletion strains, locus YNL006W, strain LST8, stronger effect = lower value",0.967
same,normalized growth,"S. cerevisiae deletion strains, locus YNL020C, strain ARK1, stronger effect = lower value",0.896
same,normalized growth,"S. cerevisiae deletion strains, locus YNL161W, strain CBK1, stronger effect = lower value",0.973
same,normalized growth,"S. cerevisiae deletion strains, locus YNL183C, strain NPR1, stronger effect = lower value",0.819
same,normalized growth,"S. cerevisiae deletion strains, locus YNL207W, strain RIO2, stronger effect = lower value",0.969
same,normalized growth,"S. cerevisiae deletion strains, locus YNL222W, strain SSU72, stronger effect = lower value",0.965
same,normalized growth,"S. cerevisiae deletion strains, locus YNL307C, strain MCK1 (second series), stronger effect = lower value",0.86
same,normalized growth,"S. cerevisiae deletion strains, locus YOL078W, strain AVO1, stronger effect = lower value",0.963
same,normalized growth,"S. cerevisiae deletion strains, locus YOL136C, strain PFK27, stronger effect = lower value",0.896
same,normalized growth,"S. cerevisiae deletion strains, locus YOR061W, strain CKA2, stronger effect = lower value",0.849
same,normalized growth,"S. cerevisiae deletion strains, locus YOR119C, strain RIO1, stronger effect = lower value",0.916
same,normalized growth,"S. cerevisiae deletion strains, locus YOR231W, strain MKK1, stronger effect = lower value",0.764
same,normalized growth,"S. cerevisiae deletion strains, locus YOR329C, strain SCD5, stronger effect = lower value",0.965
same,normalized growth,"S. cerevisiae deletion strains, locus YPL031C, strain PHO85, stronger effect = lower value",0.892
same,normalized growth,"S. cerevisiae deletion strains, locus YPL153C, strain RAD53, stronger effect = lower value",0.892
same,normalized growth,"S. cerevisiae deletion strains, locus YPL204W, strain HRR25, stronger effect = lower value",0.886
same,normalized growth,"S. cerevisiae deletion strains, locus YPL209C, strain IPL1, stronger effect = lower value",0.968
same,normalized growth,"S. cerevisiae deletion strains, locus YPL256C, strain CLN2, stronger effect = lower value",0.797 (active)
same,normalized growth,"S. cerevisiae deletion strains, locus YPR025C, strain CCL1, stronger effect = lower value",0.957
same,normalized growth,"S. cerevisiae deletion strains, locus YPR106W, strain ISR1, stronger effect = lower value",0.947
same,normalized growth,"S. cerevisiae deletion strains, locus YPR111W, strain DBF20, stronger effect = lower value",0.93
same,normalized growth,"S. cerevisiae deletion strains, strain NNK1, stronger effect = lower value",0.954
same,normalized growth,"S. cerevisiae deletion strains, strain TSCII, stronger effect = lower value",0.959
O=C(NCCSCc1ccc(Cl)cc1)c1ccc(Cl)cc1,normalized growth,"S. cerevisiae deletion strains, locus YAL013W, strain DEP1, stronger effect = lower value",0.941
same,normalized growth,"S. cerevisiae deletion strains, locus YBR229C, strain ROT2, stronger effect = lower value",0.919 (active)
same,normalized growth,[1],0.915
same,normalized growth,"S. cerevisiae deletion strains, locus YDR150W, strain NUM1, stronger effect = lower value",0.925
same,normalized growth,"S. cerevisiae deletion strains, locus YEL061C, strain CIN8, stronger effect = lower value",1.02
same,normalized growth,"S. cerevisiae deletion strains, locus YGR078C, strain PAC10, stronger effect = lower value",0.902 (active)
same,normalized growth,[2],0.0946 (active)
same,normalized growth,"S. cerevisiae deletion strains, locus YHR087W, strain rtc3, stronger effect = lower value",0.903 (active)
same,normalized growth,"S. cerevisiae deletion strains, locus YJL187C, strain SWE1, stronger effect = lower value",0.897 (active)
same,normalized growth,"S. cerevisiae deletion strains, locus YJR043C, strain POL32, stronger effect = lower value",0.948
same,normalized growth,"S. cerevisiae deletion strains, locus YJR075W, strain HOC1, stronger effect = lower value",0.954
same,normalized growth,"S. cerevisiae deletion strains, locus YLR039C, strain RIC1, stronger effect = lower value",1.09
same,normalized growth,"S. cerevisiae deletion strains, locus YLR058C, strain SHM2 (second series), stronger effect = lower value",0.972
same,normalized growth,"S. cerevisiae deletion strains, locus YLR085C, strain ARP6, stronger effect = lower value",0.724 (active)
same,normalized growth,"S. cerevisiae deletion strains, locus YLR262C, strain YPT6, stronger effect = lower value",1.01
same,normalized growth,"S. cerevisiae deletion strains, locus YML094W, strain GIM5, stronger effect = lower value",0.881
same,normalized growth,"S. cerevisiae deletion strains, locus YMR219W, strain ESC1, stronger effect = lower value",0.932 (active)
same,normalized growth,"S. cerevisiae deletion strains, locus YMR263W, strain SAP30, stronger effect = lower value",0.954
same,normalized growth,"S. cerevisiae deletion strains, locus YMR307W, strain GAS1, stronger effect = lower value",0.849
same,normalized growth,"S. cerevisiae deletion strains, locus YNL128W, strain TEP1, stronger effect = lower value",0.965
same,normalized growth,"S. cerevisiae deletion strains, locus YNL153C, strain GIM3, stronger effect = lower value",0.907 (active)
same,normalized growth,"S. cerevisiae deletion strains, locus YNL298W, strain CLA4 (second series), stronger effect = lower value",0.684 (active)
same,normalized growth,"S. cerevisiae deletion strains, locus YNL322C, strain KRE1, stronger effect = lower value",0.961
same,normalized growth,"S. cerevisiae deletion strains, locus YNR030W, strain Alg12, stronger effect = lower value",0.936
same,normalized growth,"S. cerevisiae deletion strains, locus YPL055C, strain LGE1, stronger effect = lower value",0.893
same,normalized growth,"S. cerevisiae deletion strains, locus YPL241C, strain CIN2, stronger effect = lower value",1.03
same,normalized growth,"S. cerevisiae deletion strains, locus YPR135W, strain CTF4, stronger effect = lower value",1.07
same,normalized growth,"S. cerevisiae strains, strain wild type, stronger effect = lower value",0.887 (active)
